In PubChem BioAssay (NCI):
Values joined by “and” are separate entries in the source; they are usually repeats but may differ in a detail not shown here. Equal values may be shown once. This is part of a sample that, as a whole, favours compounds with a hit. Of some 83,000 tested, about 20% had one in any assay.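 Testing used 96-well plates and a 48-hour single-concentration exposure. Example: -40 means 40% of the starting cells died.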 A number with no mark means an inactive call. Active and inactive are the calls of the source. Rule for the calls: active = growth percent below 10; inactive = the rest.

Tested on: HL-60(TB) leukemia
Experiment: NCI-60 one-dose screen, 48 h (100 = growth as untreated, 0 = no growth, -100 = all killed)
Settings: 10 µM unless noted

Question: With CCc1nc2c(=O)[nH]cnc2o1 as the compound, how does the growth read?
Answer: 106%

Question: For CCN(CC)CCCOc1ccc2c(c1)O/C(=C\c1cccc(OC)c1)C2=O, which growth is on record?
Answer: 97.4%

Question: Which growth does the source give for CCc1ccc(C(=O)/C=C/C23c4ccccc4C(c4ccccc42)C2C(=O)NC(=O)C23)cc1 (stereo not drawn) here?
Answer: -12.3% (active)

Question: How did the growth turn out when CCOc1cc(CCNS(=O)(=O)c2ccc(C)cc2)c(C(C)=O)cc1OCC was run?
Answer: 46.5% [100 µM]

Question: CC(C)C[C@H](NC(=O)[C@@H](Cc1ccccc1)n1ccc(Nc2ccccc2)cc1=O)B(O)O was tested. Which growth did it give?
Answer: -7.72% (active)

Question: How did the growth turn out when NC(=O)CSSCC(N)=O was run?
Answer: 9.36% (active)

Question: For Nc1c(Br)cc(Br)cc1-c1n[nH]c(=O)[nH]c1=O, which growth is on record?
Answer: 94.4%

Question: COc1ccc2nc3cc(Cl)ccc3c(N)c2c1 was tested. Which growth did it give?
Answer: -71.6% (active)

Question: For c1ccc2c(CC3=NCCN3)cccc2c1, which growth is on record?
Answer: 107% and 103%

Question: Which growth does the source give for Clc1ccc(N/N=C/c2ccccn2)nc1 here?
Answer: -15.4% (active)

Question: For COc1cc2nc(Cl)nc(NCCO)c2cc1OC, which growth is on record?
Answer: 104%

Question: How did the growth turn out when Cc1ccc(N(CC2=NCCN2)c2cccc(O)c2)cc1 was run?
Answer: 105%

Question: With Cc1cc(N2CCOCC2)nc(N2CCOCC2)n1 as the compound, how does the growth read?
Answer: 97.9%

Question: With Cc1cccc(Cl)c1NC(=O)c1ccc2nc(NC(=O)NC3CC(C)(C)NC(C)(C)C3)sc2c1 as the compound, how does the growth read?
Answer: 110%

Question: With O=S(=O)(NCCCNc1nccc(-c2c(-c3ccc(F)c(O)c3)nc3occn23)n1)c1ccccc1 as the compound, how does the growth read?
Answer: 84.3%

Question: For CCN1CCN(Cc2ccc(NC(=O)Nc3ccc(-n4ccc5c(NC(=O)c6ccccc6)nccc54)cc3)cc2C(F)(F)F)CC1, which growth is on record?
Answer: 35.8%

Question: With CCOc1cccc(Nc2nc(N)nc3[nH]c4ccc(O)cc4c23)c1 as the compound, how does the growth read?
Answer: 53%

Question: With CN1C(=O)N(C)C2C1NN=c1s/c(=C\c3cccnc3)c(=O)n12 (stereo not drawn) as the compound, how does the growth read?
Answer: 82.7%

Question: How did the growth turn out when CN(C)CCNC(=O)n1cc(-c2ccncc2)c(-c2cc(O)cc(Cl)c2)n1 was run?
Answer: 87.1%

Question: With CCOc1ccc2nc3ccc(Cl)cc3nc2c1 as the compound, how does the growth read?
Answer: 63.7%

Question: COc1cc(-c2nc3cc(Cl)c(Cl)cc3[nH]2)ccc1OCC(=O)N=Nc1c(O)[nH]c2ccc([N+](=O)[O-])cc12 was tested. Which growth did it give?
Answer: 94.9%

Question: How did the growth turn out when Cc1ccccc1/C=C/C(=O)c1cccc(OCCCOc2cccc(C(=O)/C=C/c3ccccc3C)c2)c1 was run?
Answer: 78.2% [3 µM]

Question: For O=C(O)c1ccc(-c2nn(-c3ccc(C(=O)O)cc3)cc2/C=N/Nc2c(F)c(F)cc(F)c2F)cc1, which growth is on record?
Answer: 96.5%

Question: For COc1ccc(C(=O)/C=C/c2c(C(F)(F)F)nc3ccccn23)cc1OC, which growth is on record?
Answer: 2.72% (active)

Question: With CCCCCC(=O)Oc1ccc(/C(=C(\C)c2ccc(OC)cc2)c2ccc(OCCN3CCCCC3)cc2)cc1 as the compound, how does the growth read?
Answer: 42.7%

Question: Cc1c(N)ccc(-c2ccc(N)c(C)c2S(=O)(=O)O)c1S(=O)(=O)O was tested. Which growth did it give?
Answer: 94.7%

Question: Which growth does the source give for COc1cc(-c2nn(-c3cccc(NC(=O)CN4CCOCC4)c3)cc2-c2cccnc2)ccc1Cl here?
Answer: 84%

Question: Cc1cc(C)c2c(c1)N(C)c1ncnc(-n3cnc4cc(C)ccc43)c1CC2C (stereo not drawn) was tested. Which growth did it give?
Answer: 11.1%

Question: With COc1ccc(-c2nc3ncccn3c2-c2nnc(-c3ccc(F)cc3)o2)cc1 as the compound, how does the growth read?
Answer: 91.1%

Question: How did the growth turn out when CC(C)n1cnc2c(Nc3cccc(Cl)c3)nc(N[C@H]3CCCC[C@@H]3N)nc21 was run?
Answer: 25.1%

Question: Which growth does the source give for Cc1nc(Nc2n[nH]c3c2CN(C(=O)N[C@H](CN(C)C)c2ccccc2)C3(C)C)c2sccc2n1 here?
Answer: -30.6% (active)

Question: With CCc1ccc(CCCC(=O)O)cc1 as the compound, how does the growth read?
Answer: 98.8%

Question: For CC(=O)OCC1OC(OC(C)=O)C(OC(C)=O)C(OC(C)=O)C1OC(C)=O (stereo not drawn), which growth is on record?
Answer: 120% and 101%

Question: With COc1ccc(Nc2ccnc(N3CCN(c4ccnc5cc(Cl)ccc45)CC3)n2)cc1 as the compound, how does the growth read?
Answer: -16.8% (active)

Question: How did the growth turn out when O=C(N/N=C/c1ccc(F)cc1)c1ccccc1Nc1cccc(C(F)(F)F)c1 was run?
Answer: 88.1%

Question: How did the growth turn out when O=C1NC(c2ccc(Cl)c(Cl)c2)=C/C1=C\c1ccccc1 was run?
Answer: 94.1%

Question: COc1c(N)c2c(c([N+](=O)[O-])c1OC)C(=O)OC2 was tested. Which growth did it give?
Answer: 95.3%

Question: For COc1ccc(C2c3sc4c(F)cccc4c3Oc3nc[nH]c(=O)c32)cc1 (stereo not drawn), which growth is on record?
Answer: -44.6% (active)

Question: With COCCCNc1nc(NC(=O)c2ccc(F)cc2C)cc(-c2cccnc2)n1 as the compound, how does the growth read?
Answer: 106%

Question: IC(I)I was tested. Which growth did it give?
Answer: 98.3%

Question: Which growth does the source give for O=C(Cc1ccccc1)c1ccc(Cl)cc1 here?
Answer: 111%

Question: With CCOC(=O)C(N)Cc1cc(I)c(O)c(I)c1 (stereo not drawn) as the compound, how does the growth read?
Answer: 99.9% and 132%

Question: For O=[N+]([O-])c1ccc2c(c1)Cc1cc(F)ccc1-2, which growth is on record?
Answer: 114%
